Screens deposited in PubChem BioAssay by National Center for Advancing Translational Sciences (NCATS).
Hits are enriched below; roughly 21% of the tested compounds scored in any of these assays.
NS1 function inh: qHTS Assay for Inhibitors of Influenza NS1 Protein Function; Potency, µM (titrated, usually from 46.1 µM), for inactives: at the top dose activity, positive = more growth; 270,000 tested, 0.4% active; AID 2326, 2010; calls by dose curve; further: potency means the concentration at half of the fitted maximal effect; actives are rising curves; nearly all actives have a fitted effect of over 50% in size
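In this qHTS, NS1 from influenza A is expressed in budding yeast, where it slows growth. Cells are switched from glucose to 2% galactose medium (pH 6.0, -URA), treated with compound, and growth recovery is read at OD600.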
Shiga toxin inh: A qHTS for Small Molecule Inhibitors of Shiga Toxin; 290,000 tested, 9.2% active; Vero cells, Shiga toxin protein synthesis inhibition reporter; inhibition, % at 38.7 µM; AID 2315, 2010; in the data active means inhibition mostly above about 28%, no sharp cut-off; inactive means mostly below about 43%; further: 0% is about no effect
SARS PLP yeast: qHTS of Yeast-based Assay for SARS-CoV PLP; S. cerevisiae expressing SARS-CoV PLpro, growth rescue; Potency, µM (highest dose often 32.9 µM), inactives show at the top dose activity, positive = growth rescue, most hits filed as activators; 330,000 tested, 0.19% active; AID 485353, 2010; calls by dose curve; further: potency means the concentration at half of the fitted maximal effect; 0% is about no effect; nearly all actives have a fitted effect of over 55% in size
Pf growth 96h: Primary qHTS for delayed death inhibitors of the malarial parasite plastid, 96 hour incubation; P. falciparum luciferase reporter growth, 96 h; Potency, µM (top dose mostly 28.7 µM), for the others: top-dose activity change, negative = inhibition, most hits filed as inhibitors; 320,000 tested, 6.9% active; AID 504834, 2011; further: potency means the concentration at half of the fitted maximal effect; on the % scale 0 is the no-effect control and ±100 the full control effect
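Delayed-death screen, second-generation endpoint: infected erythrocytes, 2% hematocrit, 0.05% parasitemia final; 96 hours at 37 C, 5% CO2; luciferase detection reagent; luminescence decrease equals reduced growth.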
CHX counter: Cycloheximide Counterscreen for Small Molecule Inhibitors of Shiga Toxin. cell reporter, cycloheximide protein synthesis inhibition counterscreen. 300,000 tested, 12% active. max response, %; in the data active means max response mostly above about 13%, no sharp cut-off; inactive means mostly below about 14%; further: read at 38.3 µM for the half of the compounds with a filed dose; 0% is about no effect
Pf growth 48h: Primary qHTS for delayed death inhibitors of the malarial parasite plastid, 48 hour incubation. 310,000 tested, 5.9% active. Potency, µM (highest dose often 28.7 µM), for inactives: at the top dose activity change, negative = inhibition, most hits filed as inhibitors. P. falciparum luciferase growth in erythrocytes, 48 h; further: potency means the concentration at half of the fitted maximal effect; on the % scale 0 is the no-effect control and ±100 the full control effect
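Read-out is firefly luciferase luminescence from an integrated reporter in P. falciparum, so falling signal marks reduced parasite growth. Infected erythrocytes were at 2% hematocrit and 0.1% parasitemia (final) in Albumax-supplemented RPMI 1640.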
* hit, by the source's call; ? = inconclusive; . = no result given; + = active, no number. Unless noted, the call rests on the fitted dose curve; in most records, active means well fitted inhibition curve with a large enough effect; inconclusive means small, poorly fitted or top-dose-only effect, or another doubt; inactive means no such curve, though single readings can be large or run the other way.

SMILES	NS1 function inh	Shiga toxin inh	SARS PLP yeast	Pf growth 96h	CHX counter	Pf growth 48h
CCNC(=S)N1CCN(c2nc(-c3ccc(F)cc3)cs2)CC1	11.9%	20.7	-5.0%	8.2%	9.7*	-11.2%
CCN(CC)CCn1c(NS(=O)(=O)c2ccc(C)cc2)nc2ccccc21	.	.	-5.1%	10.4µM*	.	-17.6%
CC(=O)Nc1ccc(NC(=O)CSc2nc3ccccc3o2)cc1	-16.6%	114.6*	13.1%	23.6%	16.6*	180.5%
CCc1ccc(NC(=O)COc2ccc(/C=C(/C#N)c3nc4ccccc4[nH]3)cc2OC)cc1	?	+	17.5%	?	22.1*	2.62µM*
O=C(Nc1ccc(Cl)cc1)Nc1ccc(N2CCOCC2)cc1	-6.6%	30.4*	2.7%	0.5%	19.3*	8.5%
O=C(COC(=O)C1CC2C=CC1C2)Nc1ccc([N+](=O)[O-])cc1 (stereo not drawn)	.	.	-28.6%	.	.	.
CC1CCCN(C(=S)NC2CCCC2)C1 (stereo not drawn)	3.3%	-6.6	0.8%	21.9%	0.6	23.3%
CCOC(=O)c1csc(NC(=O)CCSc2ccccc2)n1	.	15.7	-1.5%	?	7.2	1.4%
Cc1ccccc1NC(=O)c1sc(NC(=O)COc2ccccc2)c(C#N)c1C	7.1%	-6.8	9.8%	55.7%	-0.6	-17.2%
O=C(NC12CC3CC(CC(C3)C1)C2)c1ccc(Br)o1	-9.7%	-1.6	2.2%	?	7.2	?
NC(=O)c1ccccc1NC(=O)CC12CC3CC(CC(Br)(C3)C1)C2	10.1%	-2.2	3.0%	23.8%	-5.3	-3.2%
C=C[C@@H]1c2c(F)cccc2N(S(=O)(=O)c2ccc(C)cc2)[C@H](c2ccc(C(=O)OC)cc2)C1(C#N)C#N	.	.	5.7%	11.7µM*	.	4.15µM*
CC(C)CSc1ncnc2c1oc1nc3c(cc12)COC(C)(C)C3	-2.6%	-7.7	4.1%	.	-2.0	19.0%
COc1ccc2cc(CN(CCc3ccccc3)Cc3nnnn3CC3CCCO3)c(=O)[nH]c2c1 (stereo not drawn)	-47.4%	-8.3	4.6%	124.5%	-2.9	9.28µM*
O=C(c1cc(COc2ccc(F)cc2Cl)on1)N1CCc2ccccc2C1	-4.9%	-6.3	-0.3%	17.1%	1.4	6.5%
BrCC1C[n+]2c(SCc3ccccc3)nc3sc4c(c3c2O1)CCCC4 (stereo not drawn)	-5.4%	80.3*	-1.0%	10.5%	30.6*	24.8%
COc1cc2nc(N3CCN(C(=O)[C@H]4COc5ccccc5O4)CC3)nc(N)c2cc1OC	-5.8%	13.6	-4.5%	3.7µM*	1.5	3.7µM*
O=C(/C=C/Nc1ccc(F)c(Cl)c1)c1ccccc1	-5.7%	59.0*	10.5%	330.1%	44.3*	189.5%
COCCCNC(=O)Cn1nnc(-c2ccc(NC(=O)c3ccccc3OC)cc2)n1	3.2%	20.5	3.6%	?	6.3	?
CN(C)c1ccc(/C=N/c2cc(-c3ccccc3)nn2-c2ccccc2)cc1	-34.4%	57.3*	-8.6%	91.3%	38.5*	.
Cc1ccc2c(c1)c(N=NC(N)=O)c(O)n2C	3.0%	14.8	0.8%	0.0%	1.1	16.5%
CC(C)C/C(O)=C/c1nc2cc(Cl)ccc2oc1=O	-20.8%	25.1	-36.9%	?	3.6	?
Cc1ccc(S(=O)(=O)N2CCC(C(=O)NCC3CC3)CC2)cc1	-8.0%	-12.2	0.9%	0.0%	2.3	5.86µM*
c1ccc(Cn2c(CNc3nc4ccccc4n3CCN3CCCCC3)nc3ccccc32)cc1	-8.6%	-3.2	3.4%	-20.0%	-2.3	4.65µM*
Cc1cc(C)c(NC(=O)CN)c(C)c1	1.5%	6.7	0.3%	0.0%	0.9	-3.1%
SMILES	NS1 function inh	Shiga toxin inh	SARS PLP yeast	Pf growth 96h	CHX counter	Pf growth 48h
Nc1nc(-c2ccc3c(c2)OCCO3)c(CC(=O)O)s1	14.0%	2.5	28.7%	-16.9%	5.7	-4.1%
CCOc1cccc(-c2nn(-c3ccccc3)cc2/C=C(/C#N)C(=O)NCCCn2ccnc2)c1	24.0%	-1.4	-18.4%	?	-2.4	2.62µM*
C#CCNC(=O)C1=C[C@H](c2coc3ccccc3c2=O)C[C@H](OCc2ccc(CO)cc2)O1	-0.8%	-17.6	-1.2%	?	-3.7	1.6%
C/C(=C\c1ccc(C)o1)C(=O)c1c(C)cc(C)[nH]c1=O	.	21.0	5.5%	29.7%	-5.8	-10.4%
CC(C)c1ccc(OCC(=O)NCCO)cc1	-1.5%	92.5*	0.8%	13.1%	52.5*	148.0%
Cn1c(CNc2nc3ccccc3n2CCN2CCCCC2)nc2ccccc21	-3.5%	-4.9	-2.1%	2.62µM*	-3.7	11.7µM*
CC(C)COc1ncnc2c1sc1nc3c(cc12)COC(C)(C)C3	2.5%	21.5*	0.6%	184.6%	14.3	104.9%
Cc1nn(Cc2ccc(F)cc2)c2sc(C(=O)Nc3ccc(N4CCOCC4)cc3N3CCOCC3)cc12	20.4%	-4.1	-4.6%	14.7µM*	0.9	11.7µM*
COc1ccc(NC(=O)CSc2nnc(C)s2)cc1S(=O)(=O)N1CCOCC1	.	.	-7.4%	10.4µM*	.	-18.1%
CCOC(=O)c1cnc2cc(C)nn2c1-c1ccccc1	-6.9%	-16.7	3.8%	96.5%	-7.2	4.2%
Cc1nc2ccccc2c(=O)n1/N=C/c1ccccc1F	-9.0%	104.6*	4.2%	9.28µM*	51.7*	.
CCCCN(CCCC)C(=O)C1(P(=O)(c2ccccc2)c2ccccc2)CCC1	-2.8%	11.3	-3.3%	?	-1.8	?
O=C(O)c1cn2c3c(ccc(Cl)c3c1=O)OCC2	-3.5%	21.4	-0.2%	26.8%	-3.5	44.9%
Cc1c(C(=O)OCC(C)(C)CN(C)C)oc2ccccc12	-0.4%	86.6*	-1.6%	30.1%	43.8*	52.0%
COCCNc1c2c(nc3c(-c4ccccc4)c(C)nn13)CCCC2	-171.5%	-9.2	-20.5%	8.6%	1.9	?
Nn1c(COc2ccc(Cl)cc2)nc2ccccc2c1=O	-4.4%	+	0.5%	-17.2%	24.3*	71.9%
Cc1cccc(Oc2sc(C(=O)c3ccccc3)c(N)c2C#N)c1	-1.5%	-12.8	0.0%	-25.0%	13.3	-5.1%
COc1cccc(CN(C)C(=O)CCNC(=O)c2ccc(Br)cc2)c1	-9.9%	-5.4	-2.4%	49.8%	1.2	?
O=C(Nc1ccc(N2CCCCC2)c(Cl)c1)c1ccc(N2CCOCC2)c([N+](=O)[O-])c1	13.6%	-9.2	-1.5%	?	0.4	5.22µM*
Cc1cccc(C(=O)NNC(=S)NC(=O)c2cccs2)c1	-118.8%	-3.4	-7.1%	11.7µM*	0.7	-4.2%
Cc1ccnc(SCCn2c(N3CCN(C)CC3)nc3c2c(=O)[nH]c(=O)n3C)n1	?	-24.4	1.7%	-17.7%	2.0	13.6%
